High-throughput results from PubChem.
SNCA viab count = cell viability loss counter-screen; AID 1671193; HEK-293-SNCA-luc viability, GF-AFC fluorescence, 24 h; Potency, µM (titrated, usually from 57.1 µM), hits mostly cytotoxic; 150,000 compounds, 0.12% hits; note: nearly all actives have a fitted effect of over 30% in size
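Cytotoxicity counterscreen: after 24 h compound treatment of genome-edited SNCA-luciferase HEK-293 cells, live-cell protease substrate GF-AFC read by fluorescence after 30 min; activity scaled between DMSO (0%) and medium-only (-100%), curves Hill-fitted.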
KDM5B inh = inhibitors of human KDM5B histone demethylase; KDM5B demethylase, FDH-coupled NADH fluorescence (FDH is formaldehyde dehydrogenase); Potency, µM (highest dose often 57.7 µM), actives largely listed as inhibitors; 220,000 compounds, 2.6% hits; AID 1347165; Q9UGL1; note: nearly all actives have a fitted effect of over 70% in size
Target sequence (Q9UGL1 whole entry, looked up): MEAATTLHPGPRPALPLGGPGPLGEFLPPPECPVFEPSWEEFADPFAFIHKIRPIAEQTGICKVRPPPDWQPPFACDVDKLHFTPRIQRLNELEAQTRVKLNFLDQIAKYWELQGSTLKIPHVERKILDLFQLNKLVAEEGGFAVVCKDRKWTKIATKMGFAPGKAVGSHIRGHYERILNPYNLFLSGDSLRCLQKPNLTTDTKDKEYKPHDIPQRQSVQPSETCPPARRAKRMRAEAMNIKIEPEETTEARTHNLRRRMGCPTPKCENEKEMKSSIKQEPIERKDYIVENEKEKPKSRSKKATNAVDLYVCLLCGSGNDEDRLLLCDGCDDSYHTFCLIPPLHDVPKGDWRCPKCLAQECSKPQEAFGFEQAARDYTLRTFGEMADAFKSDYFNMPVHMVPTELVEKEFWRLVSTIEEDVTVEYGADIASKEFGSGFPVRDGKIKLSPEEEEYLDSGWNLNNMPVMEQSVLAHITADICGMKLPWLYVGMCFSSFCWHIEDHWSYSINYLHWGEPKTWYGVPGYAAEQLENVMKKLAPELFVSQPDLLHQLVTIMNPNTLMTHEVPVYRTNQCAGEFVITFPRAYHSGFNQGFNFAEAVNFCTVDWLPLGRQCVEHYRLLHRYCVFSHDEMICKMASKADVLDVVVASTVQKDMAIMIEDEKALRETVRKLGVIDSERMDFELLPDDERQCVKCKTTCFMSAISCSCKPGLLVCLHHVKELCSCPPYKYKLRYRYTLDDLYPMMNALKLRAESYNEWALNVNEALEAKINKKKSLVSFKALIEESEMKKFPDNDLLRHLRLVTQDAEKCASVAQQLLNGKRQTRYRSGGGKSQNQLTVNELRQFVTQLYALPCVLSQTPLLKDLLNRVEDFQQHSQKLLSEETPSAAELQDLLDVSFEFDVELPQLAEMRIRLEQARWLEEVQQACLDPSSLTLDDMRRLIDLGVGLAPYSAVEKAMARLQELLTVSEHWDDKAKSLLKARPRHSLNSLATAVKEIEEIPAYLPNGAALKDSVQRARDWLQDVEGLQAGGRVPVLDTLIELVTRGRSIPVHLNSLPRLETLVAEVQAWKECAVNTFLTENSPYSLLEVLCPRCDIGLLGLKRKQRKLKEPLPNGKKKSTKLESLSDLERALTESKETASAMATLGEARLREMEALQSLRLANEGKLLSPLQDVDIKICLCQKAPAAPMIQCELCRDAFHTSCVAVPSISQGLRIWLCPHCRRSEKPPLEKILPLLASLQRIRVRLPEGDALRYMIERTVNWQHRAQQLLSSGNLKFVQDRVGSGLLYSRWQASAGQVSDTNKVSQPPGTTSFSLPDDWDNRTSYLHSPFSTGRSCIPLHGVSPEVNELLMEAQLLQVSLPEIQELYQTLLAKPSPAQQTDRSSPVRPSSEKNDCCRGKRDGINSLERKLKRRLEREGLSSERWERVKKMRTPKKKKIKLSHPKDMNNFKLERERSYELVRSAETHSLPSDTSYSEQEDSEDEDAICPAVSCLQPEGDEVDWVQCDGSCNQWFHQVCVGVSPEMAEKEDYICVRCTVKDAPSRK
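qHTS format, multiple compound concentrations. Buffer 50 mM HEPES pH 7.5/0.01% Tween-20; 200 nM KDM5BΔAP final; 10 min compound preincubation; substrate-mix levels 12.5 µM peptide, 25 µM α-KG, 0.25 mM NAD⁺; 30 min RT; ΔRFU.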
IP6K1 inh = blocks human inositol hexakisphosphate kinase 1; AID 1645851; IP6K1 kinase, ADP-Glo luminescence, 2 h; active compounds read low; activity change, % (series mostly up to about 58 µM); Q92551; 140,000 compounds, 0.81% hits; in the data active = activity change below about -25%
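ADP-Glo luminescence measures ADP made by human IP6K1 during a 2 h RT reaction with ATP/IP6 (mix at 1.3 mM/130 uM); top library doses 57.5 and 19.1 uM final.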
SNCA expr inh = SNCA gene expression inhibition; HEK-293 SNCA-luciferase knock-in, luminescence, 24 h; Potency, µM (top dose mostly 57.2 µM), actives largely listed as inhibitors; 140,000 compounds, 0.17% hits; note: nearly all actives have a fitted effect of over 45% in size
Numbers stand for hits; – = inactive; ? = inconclusive; · = no result given; ! = a repeat was not active; [ ] = remark or other dose. Most compounds without a hit are left out; they make up all but 2.8% or so of the library. Unless noted, calls come from the whole dose curve; as a rule, active = well fitted curve in the direction sought with a large enough effect; inconclusive = small, poorly fitted or top-dose-only effect, or another doubt; inactive = no such curve, though single readings can be large; an effect the other way counts as inactive or inconclusive.

SMILES | SNCA viab count | KDM5B inh | IP6K1 inh | SNCA expr inh
O=C(CCNc1c(-c2ccc(F)cc2)nc2cnccn12)NC1CCCC1 | ? | 28µM | – | –
Cc1ccccc1Nc1cnc2ccc(-c3cccc(CO)c3)nn12 | – | – | – | –
Cc1c(Cl)cccc1NC(=O)c1cc2n(n1)CC(c1ccc(Cl)cc1)OC2 (centres undefined) | – | 25µM | – | –
CN1Cc2cccn2CC1CNC(=O)c1ccnn1C (centres undefined) | – | 22µM | – | ?
CCOC(=O)c1ccc(NC(=O)CSc2ncc(S(=O)(=O)c3ccc(C)c(Cl)c3)c(=O)[nH]2)cc1 | – | – | -49.2 | –
CN1CCOc2c(C(=O)NCCC(N)=O)cc(-c3ccccc3)cc21 | – | 35µM | – | –
S=C(Nc1ccccc1)N[C@H]1CO[C@H]2[C@@H]1OC[C@@H]2Nc1nccc(-c2ccco2)n1 | – | 25µM | – | –
CCOc1ccc(Cn2c(CNS(=O)(=O)c3ccc(CC)cc3)nc3cccnc32)cc1 | – | ? | – | –
COCCN1C(=O)c2ccccc2C(C(=O)NCc2ccccc2)C12CCCC2 (centres undefined) | – | – | – | –
COCCNC(=O)c1cc(NC(=O)C(C)C)cc2nc(C)ccc12 | – | 25.1µM | – | –
COc1ccc(C(=O)NC2CCN(Cc3cccc(-c4cccc(C)c4)c3)CC2)cc1 | – | · | – | ?
O=c1cc(N2CCOCC2)oc2c(NCc3cnccn3)nccc12 | – | 35µM | – | –
COc1ccc2c(c1)CCN=C2C[C@H]1CN(C(=O)Nc2ccccc2)CC[C@H]1CC(=O)O | – | ? | – | –
NC(=O)[C@@H]1CN(C(=O)OCc2ccccc2)[C@H]2c3ccccc3O[C@@H]12 | · | · | – | ·
COc1ccc(C(=O)Nc2ccc(-c3noc([C@@H]4CCCN4Cc4ccc(C(F)(F)F)cc4)n3)cn2)cc1 | – | 28.2µM | – | –
CC(=O)N(Cc1cccnc1)c1nc2ccc(F)cc2s1 | – | – | – | –
COc1ccc(C(=O)NCc2nnc3ccc(-c4ccc(C)c(C)c4)nn23)cc1OC | – | – | – | –
Cc1noc(C)c1S(=O)(=O)N1CCCC2(C1)Nc1cccnc1NC2=NC1CCCC1 (centres undefined) | – | 22µM | – | –
CN(C)C[C@@H]1CN(c2ncccn2)C[C@H]1NC(=O)C1(C)CCOCC1 | – | ? | – | –
CN1CCC(NC(=O)C2(C)CCCc3cnc(NCc4ccccc4)nc32)CC1 (centres undefined) | – | 22.4µM | – | –
CC(C)c1ccc(-c2nc3c([nH]2)c(=O)n(C)c(=O)n3C)cc1 | · | – | · | ·
COc1ccc(-c2ccnc(N[C@H]3CO[C@H]4[C@@H]3OC[C@H]4OC(=O)Nc3ccc(C(C)(C)C)cc3)n2)cc1 | – | 25.1µM | – | –
O=C(CCn1c(=O)c2sccc2n(CC(=O)Nc2ccccc2)c1=O)Nc1ccc(F)cc1 | · | – | · | ·
O=C(Nc1cccc2ccccc12)O[C@@H]1CO[C@H]2[C@@H]1OC[C@@H]2NC(=S)Nc1cccc2ccccc12 | – | ? | – | –
COCCN1C(=O)CO[C@H]2CN(c3ncccn3)C[C@H]21 | – | 35µM | – | –
SMILES | SNCA viab count | KDM5B inh | IP6K1 inh | SNCA expr inh
Cc1ccc(C#N)c(N2CCCC(c3nnc(Cn4cccn4)n3C)C2)n1 (centres undefined) | – | 28µM | – | –
CCc1nc(C)cc(-c2cc(OC)c(OC)c(OC)c2)n1 | – | 25µM | – | –
Cc1cc(C)cc(-c2ccc(CN3CCCC3C(=O)NCCc3ccccc3)cc2)c1 (centres undefined) | – | · | – | –
CN1CCN(C)c2cnc(-c3ccc(C(=O)N(C)C)cc3)cc2C1 | – | 35µM | – | –
CN(c1ccccc1)c1ccc2c(n1)CN(Cc1ccccc1)C(=O)CO2 | – | 35µM | – | –
Cc1ccc2nc(C3CCCN(Cc4ccccc4)C3)[nH]c(=O)c2c1 (centres undefined) | – | – | – | –
c1cc2nc(C3CCN(C4CCCCC4)C3)[nH]c2cn1 (centres undefined) | – | 40µM! | – | –
N#Cc1cc(-n2ccnc2-c2cc3n(n2)CCCNC3)ccc1N1CCCC1 | – | 28µM | – | –
O=c1[nH]c(C2CCCN(Cc3ccc(-c4cccs4)cc3)C2)nc2ccc(F)cc12 (centres undefined) | – | ? | – | ?
Cc1noc(C)c1-c1cc(-c2ccc(CO)cc2)cn2cncc12 | – | 35µM | – | –
CC1(C(=O)NCc2cnccn2)CCCc2cnc(NCc3ccccc3)nc21 (centres undefined) | – | – | – | –
CCN(C(=O)C1CCC(CNS(=O)(=O)c2cccc3nsnc23)CC1)c1ccc(C)c(C)c1 (centres undefined) | – | – | – | –
C#CCNC(=O)c1cc(-c2ccccc2OC)c2cnn(C)c2n1 | – | 89.1µM | – | –
CCSc1ncc(Cl)c(C(=O)Nc2nnc(CC)s2)n1 | – | – | – | –
Cn1ccnc1C(NC(=O)Nc1ccc(Cl)cc1)c1ccccc1F (centres undefined) | · | – | · | ·
COc1ccc(Nc2ncc(-c3cnn(C)c3)c3c2OCC3)cc1 | – | 35.5µM | – | –
Cc1ccc(C(=O)N2CC(N3C(=O)c4c(c(C)nn4-c4ccccc4)C3C(C)C)C2)cc1 (centres undefined) | · | · | – | ·
Cn1nccc1OCc1cn2c(=O)n(C)cc(-c3cccc(OCc4ccccc4)c3)c2n1 | ? | 40µM | – | ?
Cc1ccc(CN2CCCCCNC(=O)CC2c2ccccc2)o1 (centres undefined) | – | 28.2µM | – | –
Cc1ccc(-c2ccc3nnc(CNC(=O)C4(c5ccccc5)CC4)n3n2)cc1 | – | 28.2µM | – | –
COc1cc(OC)cc(C(=O)N2CCC3(CC2)N=C(c2ccc(Cl)cc2)NO3)c1 | – | ? | – | –
COc1ccccc1-c1cccc(CN2CCCC(C(=O)NCc3ccc(C(F)(F)F)cc3)C2)c1 (centres undefined) | ? | · | – | ?
COc1cccc(CC(=O)NCC2Cn3cccc3CN2Cc2ccccc2)c1 (centres undefined) | – | · | – | –
CC1(O)CCCN(c2ccc(-c3nc(CCCc4ccccc4)no3)cn2)C1 (centres undefined) | – | 22.4µM | – | –
CC(C)CNC(=O)C(C)(C)Oc1nn(C(C)C)c2ccc(CN3CCOCC3)cc12 | – | 35.5µM | – | –
SMILES | SNCA viab count | KDM5B inh | IP6K1 inh | SNCA expr inh
O=C(N[C@H]1CCN2C(=O)c3cc(-c4cccs4)ccc3NC(=O)[C@H]12)c1cccs1 | – | 31.6µM | – | –
Cn1ncc2c(C(=O)NCc3cccc(Cl)c3)cc(C(C)(C)C)nc21 | – | · | – | –
CCCn1c(=O)n(CC(=O)Nc2ccccc2)c(=O)c2c1nc(C)n2CCOC | · | – | · | ·
CC(C)CNc1ccc2c(n1)C(C)(C(=O)NC1CCC(O)CC1)CN(Cc1ccccc1)C2 (centres undefined) | – | – | – | ?
O=C1c2cc(N3CCOCC3)nc(-c3cccc(F)c3)c2CN1CC1CC1 | – | 35.5µM | – | –
Cc1cc(-c2cc3c(n(Cc4cccnc4)c2=O)CCN(C(=O)CCc2ccccc2)C3)ccc1F | – | 25.1µM | – | –
